Measurements reported in PubChem BioAssay (EPA / NIEHS).
Values joined by “and” are separate entries in the source; they are usually repeats but may differ in a detail not shown here. Equal entries are not always repeated. Active and inactive are the calls of the source. Rule for the calls: active = hit-call score of the fitted dose curve at least 0.9, where 1 is the maximum; inactive = score below 0.9.

Legend:
[1] = target: Bile acid receptor (Homo sapiens) (UniProt Q96RI1); experiment: ATG_IR1_CIS: Attagene CIS-FACTORIAL HepG2 Assay for human Nuclear Receptor Subfamily 1 Group H Member 4 (NR1H4), IR1 submotif (AID 2282946); conditions: IR1 reporter transcription, actives raise or lower the signal
Sequence of Bile acid receptor (Homo sapiens) (Q96RI1 whole entry, looked up): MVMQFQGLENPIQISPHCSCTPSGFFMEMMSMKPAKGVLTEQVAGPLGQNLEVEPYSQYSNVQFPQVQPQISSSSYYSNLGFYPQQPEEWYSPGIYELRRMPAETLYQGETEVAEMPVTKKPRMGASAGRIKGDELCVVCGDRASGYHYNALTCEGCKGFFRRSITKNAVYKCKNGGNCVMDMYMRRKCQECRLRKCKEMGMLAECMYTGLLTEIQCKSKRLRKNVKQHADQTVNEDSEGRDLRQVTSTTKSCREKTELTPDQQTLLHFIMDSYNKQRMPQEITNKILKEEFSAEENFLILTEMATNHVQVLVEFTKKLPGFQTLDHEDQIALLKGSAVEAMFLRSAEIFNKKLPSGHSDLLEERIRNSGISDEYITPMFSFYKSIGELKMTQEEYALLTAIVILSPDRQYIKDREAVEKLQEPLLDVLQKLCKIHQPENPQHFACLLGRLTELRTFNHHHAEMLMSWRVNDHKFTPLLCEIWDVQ
Summary of the method: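 Fluorescence of capillary-separated, HpaI-digested RT-PCR reporter products gave IR1-element mRNA induction in HepG2 cells 24 h after dosing. Endogenous transcription factors drove the cis-regulated reporters; activity was fitted bidirectionally against DMSO.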

[2] = ATG_GRE_CIS: Attagene CIS-FACTORIAL HepG2 Assay for human Glucocorticoid Response Elements (GRE) (AID 2282947); conditions: HepG2 GRE cis-reporter, Attagene multiplex mRNA; actives raise or lower the signal
Summary of the method: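 Fluorescence intensity of reporter-specific cDNA fragments, separated by capillary electrophoresis, provides the signal. Constructs carry cis-regulating promoters in transiently transfected HepG2 liver cells; 24 h incubation; fitting is bidirectional against DMSO.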

[3] = ATG_ISRE_CIS: Attagene CIS-FACTORIAL HepG2 Assay for human Interferon Regulatory Factor 1 (IRF1) binding to an Interferon-Stimulated Response Element (ISRE) (AID 2282948); conditions: HepG2 ISRE cis-reporter (Attagene), mRNA transcription readout; actives raise or lower the signal
Summary of the method: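 Read-out: fluorescent RT-PCR products resolved by capillary electrophoresis, reporting endogenous transcription factor activity via ISRE-driven reporter mRNA in transfected HepG2 cells dosed for 24 h; gain or loss fitted relative to DMSO.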

[4] = ATG_M_32_CIS: Attagene CIS-FACTORIAL HepG2 Assay for M32 Transcription Factor (Internal Marker) (AID 2282949); conditions: HepG2 Attagene cis-factorial M32 reporter, mRNA; actives raise or lower the signal;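 note: background control marker of the multiplexed CIS panel rather than a real target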
Summary of the method: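 HepG2 transfectants (cis-regulated reporter transcription units) dosed 24 h. Reporter mRNA by RT-PCR plus CE, analysed as gain or loss relative to DMSO.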

[5] = ATG_M_06_CIS: Attagene CIS-FACTORIAL HepG2 Assay for M06 Transcription Factor (Internal Marker) (AID 2282950); conditions: HepG2 Attagene CIS-FACTORIAL M06 internal marker reporter; actives raise or lower the signal
Summary of the method: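 HepG2 liver cells, 24 h exposure. Reporter transcripts from transfected cis-element constructs quantified by RT-PCR/capillary electrophoresis fluorescence. Bidirectional curve fit against DMSO.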

[6] = target: Hypoxia-inducible factor 1-alpha (Homo sapiens) (UniProt Q16665); experiment: ATG_HIF1a_CIS: Attagene CIS-FACTORIAL HepG2 Assay for human Hypoxia Inducible Factor 1 (HIF1A) (AID 2282951); conditions: HepG2 Attagene cis-factorial HIF1a reporter transcription; actives raise or lower the signal
Sequence of Hypoxia-inducible factor 1-alpha (Homo sapiens) (Q16665 whole entry, looked up): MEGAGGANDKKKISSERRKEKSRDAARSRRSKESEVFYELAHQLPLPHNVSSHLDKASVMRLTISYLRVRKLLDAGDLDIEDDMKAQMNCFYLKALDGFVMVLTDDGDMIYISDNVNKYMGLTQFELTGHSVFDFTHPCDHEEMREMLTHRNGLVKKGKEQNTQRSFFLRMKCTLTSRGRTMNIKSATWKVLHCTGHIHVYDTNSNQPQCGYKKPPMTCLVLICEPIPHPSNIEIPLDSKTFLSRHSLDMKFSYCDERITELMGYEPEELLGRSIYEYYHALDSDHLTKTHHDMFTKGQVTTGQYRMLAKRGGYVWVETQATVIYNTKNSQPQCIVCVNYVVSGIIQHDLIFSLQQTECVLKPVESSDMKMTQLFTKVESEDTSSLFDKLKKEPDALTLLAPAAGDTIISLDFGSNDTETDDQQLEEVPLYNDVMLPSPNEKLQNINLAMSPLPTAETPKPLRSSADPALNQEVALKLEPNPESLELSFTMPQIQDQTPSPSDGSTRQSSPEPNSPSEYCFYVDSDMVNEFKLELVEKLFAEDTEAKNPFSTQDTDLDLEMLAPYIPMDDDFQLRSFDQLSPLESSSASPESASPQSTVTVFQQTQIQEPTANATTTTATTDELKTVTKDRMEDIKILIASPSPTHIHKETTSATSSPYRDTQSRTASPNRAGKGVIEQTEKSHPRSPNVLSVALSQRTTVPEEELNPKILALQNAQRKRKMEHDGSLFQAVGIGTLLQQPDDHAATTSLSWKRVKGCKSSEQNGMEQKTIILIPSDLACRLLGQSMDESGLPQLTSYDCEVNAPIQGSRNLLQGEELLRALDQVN
Summary of the method: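 Activity is fitted in both directions relative to DMSO. Reporter transcripts are read by RT-PCR, fluorescent primer extension and capillary electrophoresis after 24 h chemical treatment. The cells are HepG2 carrying transiently transfected cis-element-driven reporter units responding to endogenous factors.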

[7] = target: Hepatocyte nuclear factor 6 (Homo sapiens) (UniProt Q9UBC0); experiment: ATG_HNF6_CIS: Attagene CIS-FACTORIAL HepG2 Assay for human Hepatocyte Nuclear Factor 6 (HNF6) (AID 2282952); conditions: HepG2 Attagene cis-factorial HNF6 reporter transcription; actives raise or lower the signal
Sequence of Hepatocyte nuclear factor 6 (Homo sapiens) (Q9UBC0 whole entry, looked up, the tested form may be a part): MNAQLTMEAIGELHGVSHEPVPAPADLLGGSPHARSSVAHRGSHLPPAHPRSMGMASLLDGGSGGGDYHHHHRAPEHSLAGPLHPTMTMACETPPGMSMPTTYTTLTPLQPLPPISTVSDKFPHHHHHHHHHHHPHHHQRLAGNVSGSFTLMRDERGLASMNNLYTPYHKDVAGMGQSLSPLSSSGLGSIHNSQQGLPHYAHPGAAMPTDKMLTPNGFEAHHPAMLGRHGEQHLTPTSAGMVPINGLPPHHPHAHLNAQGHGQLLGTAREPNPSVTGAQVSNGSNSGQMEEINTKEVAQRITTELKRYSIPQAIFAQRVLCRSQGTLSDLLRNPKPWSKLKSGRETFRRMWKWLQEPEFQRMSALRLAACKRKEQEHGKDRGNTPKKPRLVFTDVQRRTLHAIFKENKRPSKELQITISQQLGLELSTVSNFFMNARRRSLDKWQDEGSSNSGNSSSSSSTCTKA
Summary of the method: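 Using cis-element reporters in HepG2 liver cells, the assay tracks endogenous factor-driven transcription 24 h post-dosing. Signal comes from 6-FAM-labelled, HpaI-digested RT-PCR fragments, with gain or loss scored against DMSO.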

[8] = ATG_MRE_CIS: Attagene CIS-FACTORIAL HepG2 Assay for human Metal Responsive Element (MRE) (AID 2282954); conditions: HepG2 MRE cis-reporter transcription, Attagene multiplex; actives raise or lower the signal
Summary of the method: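 Measured here is mRNA induction from an MRE cis-element reporter in HepG2 after 24 h, quantified by fluorescence of labelled RT-PCR products on capillary electrophoresis; gain- and loss-of-signal fits use DMSO as baseline.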

[9] = ATG_PBREM_CIS: Attagene CIS-FACTORIAL HepG2 Assay for human Phenobarbital-responsive Enhancer Module (PBREM) (AID 2282955); conditions: HepG2 PBREM cis-reporter, Attagene multiplexed transcription; actives raise or lower the signal
Summary of the method: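 Endogenous transcription factor activity was read from reporter transcripts in transiently transfected human HepG2 liver cells after 24 h dosing. RT-PCR products were fluorescently labelled, HpaI-cut and sized by capillary electrophoresis; activity fitted bidirectionally against DMSO baseline.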

[10] = target: Paired box protein Pax-6 (Homo sapiens) (UniProt P26367); experiment: ATG_Pax6_CIS: Attagene CIS-FACTORIAL HepG2 Assay for human Paired Box 6 (PAX6) (AID 2282956); conditions: HepG2 CIS-FACTORIAL PAX6 reporter transcription, RNA readout; actives raise or lower the signal
Sequence of Paired box protein Pax-6 (Homo sapiens) (P26367 whole entry, looked up): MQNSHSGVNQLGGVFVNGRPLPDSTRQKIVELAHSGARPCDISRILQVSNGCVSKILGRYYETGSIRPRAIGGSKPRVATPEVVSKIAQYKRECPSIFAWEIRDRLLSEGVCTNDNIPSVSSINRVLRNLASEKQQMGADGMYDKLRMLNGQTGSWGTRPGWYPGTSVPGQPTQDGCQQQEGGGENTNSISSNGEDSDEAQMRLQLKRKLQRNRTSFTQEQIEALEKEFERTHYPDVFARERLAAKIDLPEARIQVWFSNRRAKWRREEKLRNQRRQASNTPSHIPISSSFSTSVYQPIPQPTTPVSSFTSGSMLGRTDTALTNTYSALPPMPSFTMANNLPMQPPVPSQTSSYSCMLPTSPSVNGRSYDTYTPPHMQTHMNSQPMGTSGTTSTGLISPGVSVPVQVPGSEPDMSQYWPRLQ
Summary of the method: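 Readout: reporter transcript fluorescence after RT-PCR and capillary electrophoresis. Cells: HepG2, transiently transfected with cis-regulated MRTUs. Exposure 24 h. Gain or loss of signal fitted bidirectionally relative to DMSO.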

[11] = ATG_PXRE_CIS: Attagene CIS-FACTORIAL HepG2 Assay for human Pregnane X Receptor Element (PXRE) (AID 2282957); conditions: HepG2 Attagene CIS-FACTORIAL PXRE reporter, mRNA; actives raise or lower the signal
Summary of the method: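 Using HepG2 transfected with multiple reporter transcription units, endogenous factor-driven transcription was scored as reporter mRNA after 24 h exposure.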

[12] = ATG_RORE_CIS: Attagene CIS-FACTORIAL HepG2 Assay for human RAR-related Orphan Receptor Element (RORE) (AID 2282959); conditions: HepG2 Attagene cis-factorial RORE reporter, mRNA; actives raise or lower the signal
Summary of the method: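 RORE reporter transcripts reflecting endogenous factor activity were read after 24 h compound exposure of transfected HepG2 cells, using reverse transcription, PCR, fluorescent labelling and capillary electrophoresis sizing. Gain or loss fitted against DMSO.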

[13] = ATG_Sox_CIS: Attagene CIS-FACTORIAL HepG2 Assay for human SRY-box transcription factor (SOX) (AID 2282960); conditions: HepG2 Attagene cis-factorial SOX reporter, mRNA; actives raise or lower the signal
Summary of the method: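 Reporter transcripts, measured by RT-PCR and capillary electrophoresis of labelled fragments, report endogenous SOX transcription factor activity. Transiently transfected human HepG2 cells receive chemical for 24 h; changes in either direction are fitted relative to DMSO.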

[14] = ATG_SREBP_CIS: Attagene CIS-FACTORIAL HepG2 Assay for human Sterol Regulatory Element Binding (SREBP) (AID 2282962); conditions: HepG2 Attagene cis-factorial SREBP reporter, mRNA; actives raise or lower the signal
Summary of the method: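 Readout: fluorescent reporter-transcript peaks resolved by capillary electrophoresis after RT-PCR. Cells were human HepG2 carrying transfected cis-promoter reporter constructs, dosed for 24 h. Gain or loss of signal was fitted against DMSO controls.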

[15] = target: Signal transducer and activator of transcription 3 (Homo sapiens) (UniProt P40763); experiment: ATG_STAT3_CIS: Attagene CIS-FACTORIAL HepG2 Assay for human Signal Transducer and Activator of Transcription 3 (STAT3) (AID 2282963); conditions: HepG2, Attagene cis-factorial STAT3 reporter transcription; actives raise or lower the signal
Sequence of Signal transducer and activator of transcription 3 (Homo sapiens) (P40763 whole entry, looked up, the tested form may be a part): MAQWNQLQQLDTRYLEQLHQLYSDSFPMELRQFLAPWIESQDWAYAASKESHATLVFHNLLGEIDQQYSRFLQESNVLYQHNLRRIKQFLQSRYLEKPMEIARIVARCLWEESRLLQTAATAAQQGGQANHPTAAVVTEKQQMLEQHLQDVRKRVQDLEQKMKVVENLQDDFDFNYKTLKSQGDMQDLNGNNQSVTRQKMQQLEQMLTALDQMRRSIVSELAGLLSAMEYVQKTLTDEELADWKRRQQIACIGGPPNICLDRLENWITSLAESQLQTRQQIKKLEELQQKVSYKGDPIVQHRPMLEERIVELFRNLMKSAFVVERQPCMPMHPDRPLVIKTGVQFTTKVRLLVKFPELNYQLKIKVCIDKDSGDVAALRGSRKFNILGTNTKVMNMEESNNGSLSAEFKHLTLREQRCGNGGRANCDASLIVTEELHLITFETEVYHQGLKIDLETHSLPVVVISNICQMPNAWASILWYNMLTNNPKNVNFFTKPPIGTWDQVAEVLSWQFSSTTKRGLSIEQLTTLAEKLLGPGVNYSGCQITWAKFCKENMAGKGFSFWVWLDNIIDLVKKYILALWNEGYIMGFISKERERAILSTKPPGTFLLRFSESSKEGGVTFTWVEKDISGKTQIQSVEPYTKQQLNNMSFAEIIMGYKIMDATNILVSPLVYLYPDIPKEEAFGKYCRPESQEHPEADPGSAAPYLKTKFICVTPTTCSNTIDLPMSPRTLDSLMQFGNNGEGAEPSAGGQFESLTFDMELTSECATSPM
Summary of the method: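 Fluorescence intensity of 6-FAM-labelled reporter fragments, separated by capillary electrophoresis after RT-PCR, gave the signal. Cells were HepG2 transfected with cis-element reporter units and treated 24 h; fitting was bidirectional relative to DMSO.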

[16] = ATG_TA_CIS: Attagene CIS-FACTORIAL HepG2 Assay for human TA Basal Promoter (AID 2282964); conditions: HepG2 Attagene CIS-factorial TA basal promoter reporter; actives raise or lower the signal
Summary of the method: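 Fluorescence from labelled RT-PCR reporter fragments, separated by capillary electrophoresis, gives the signal. Cells: HepG2 transiently carrying multiple reporter units, 24 h chemical dosing. Gain or loss relative to DMSO.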

[17] = ATG_TCF_b_cat_CIS: Attagene CIS-FACTORIAL HepG2 Assay for human T-Cell-Factor with beta-catenin (TCF/b-cat) (AID 2282965); conditions: HepG2 TCF/beta-catenin cis-reporter transcription, actives raise or lower the signal
Summary of the method: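 Cells of the HepG2 line carry transiently transfected reporter units whose promoters respond to endogenous factors. Twenty-four hours post-dosing, reporter mRNA induction is measured by fluorescent RT-PCR and capillary electrophoresis, with DMSO as baseline.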

[18] = ATG_PPRE_CIS: Attagene CIS-FACTORIAL HepG2 Assay for human Peroxisome Proliferator-activated Response Element (PPRE) (AID 2282958); conditions: HepG2 PPRE cis-element reporter, Attagene transcription factor profiling; actives raise or lower the signal
Summary of the method: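 Endogenous PPRE-driven transcription is measured in HepG2 cells carrying transfected multi-reporter constructs. Reporter transcripts are quantified by RT-PCR, HpaI digestion and capillary electrophoresis 24 h after dosing. DMSO baseline, bidirectional fit.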

[19] = target: Transcription factor Sp1 (Homo sapiens) (UniProt P08047); experiment: ATG_Sp1_CIS: Attagene CIS-FACTORIAL HepG2 Assay for human Specificity Protein 1 (Sp1) (AID 2282961); conditions: HepG2 Sp1 cis-reporter transcription, actives raise or lower the signal
Sequence of Transcription factor Sp1 (Homo sapiens) (P08047 whole entry, looked up): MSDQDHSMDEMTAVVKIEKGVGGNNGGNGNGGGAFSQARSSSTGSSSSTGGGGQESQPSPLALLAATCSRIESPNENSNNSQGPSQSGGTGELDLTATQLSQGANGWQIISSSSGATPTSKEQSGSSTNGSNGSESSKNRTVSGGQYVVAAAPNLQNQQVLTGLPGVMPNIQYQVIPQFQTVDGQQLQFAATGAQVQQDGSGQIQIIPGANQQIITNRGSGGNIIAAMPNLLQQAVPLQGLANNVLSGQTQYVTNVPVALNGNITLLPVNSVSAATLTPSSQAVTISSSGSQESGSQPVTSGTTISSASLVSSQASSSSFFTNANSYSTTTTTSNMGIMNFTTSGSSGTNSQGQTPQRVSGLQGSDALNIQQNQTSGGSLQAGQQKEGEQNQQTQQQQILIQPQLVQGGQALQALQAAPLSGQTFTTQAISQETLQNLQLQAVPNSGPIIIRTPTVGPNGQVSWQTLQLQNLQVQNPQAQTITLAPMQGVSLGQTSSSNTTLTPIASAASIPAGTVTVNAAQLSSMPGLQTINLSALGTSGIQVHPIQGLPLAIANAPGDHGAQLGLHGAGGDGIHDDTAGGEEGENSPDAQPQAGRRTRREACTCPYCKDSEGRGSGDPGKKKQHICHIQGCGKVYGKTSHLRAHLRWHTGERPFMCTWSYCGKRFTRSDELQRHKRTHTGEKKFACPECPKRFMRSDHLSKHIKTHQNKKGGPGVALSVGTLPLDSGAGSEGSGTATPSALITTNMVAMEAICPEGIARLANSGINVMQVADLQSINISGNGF
Summary of the method: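 Read-out is reporter transcript level, measured by RT-PCR and fluorescent capillary electrophoresis after 24 h chemical treatment. System: transiently transfected HepG2 cells reporting endogenous transcription factor activity; gain or loss fitted against DMSO baseline.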

[20] = target: Heat shock factor protein 1 (Homo sapiens) (UniProt Q00613); experiment: ATG_HSE_CIS: Attagene CIS-FACTORIAL HepG2 Assay for human Heat Shock Transcription Factor 1 (HSE) (AID 2282953); conditions: HepG2 HSE cis-reporter, Attagene RNA transcription; actives raise or lower the signal
Sequence of Heat shock factor protein 1 (Homo sapiens) (Q00613 whole entry, looked up, the tested form may be a part): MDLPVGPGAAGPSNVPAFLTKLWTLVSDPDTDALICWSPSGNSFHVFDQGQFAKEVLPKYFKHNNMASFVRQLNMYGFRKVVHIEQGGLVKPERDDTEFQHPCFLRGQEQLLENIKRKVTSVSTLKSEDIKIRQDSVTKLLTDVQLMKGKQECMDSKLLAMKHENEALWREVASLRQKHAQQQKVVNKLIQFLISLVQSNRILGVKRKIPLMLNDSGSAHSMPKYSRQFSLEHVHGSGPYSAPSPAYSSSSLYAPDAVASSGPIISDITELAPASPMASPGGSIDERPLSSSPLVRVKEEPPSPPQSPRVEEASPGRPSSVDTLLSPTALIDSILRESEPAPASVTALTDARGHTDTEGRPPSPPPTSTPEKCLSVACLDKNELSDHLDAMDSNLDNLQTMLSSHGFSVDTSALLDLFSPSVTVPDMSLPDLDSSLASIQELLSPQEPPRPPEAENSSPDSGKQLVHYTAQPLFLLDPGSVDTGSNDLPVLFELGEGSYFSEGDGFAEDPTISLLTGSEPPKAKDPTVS
Summary of the method: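 Endogenous transcription factor activity captured via cis-promoter reporter units transfected into HepG2; treatment lasted 24 h. Fluorescence intensity of reporter fragments analysed with bidirectional curve fitting, DMSO baseline.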

Measured: AC50

CC(C)N(C(=O)SCC(Cl)=C(Cl)Cl)C(C)C
active: [1] 19.9 µM | [8] 29.1 µM | [11] 3.05 µM | [14] 29.1 µM
not listed: [18] | [19] | [20]
inactive: all other assays above

Nc1c(Cl)cc([N+](=O)[O-])cc1Cl
active: [2] 86.3 µM | [8] 64.6 µM | [11] 44.2 µM | [18] 34.4 µM | [15] 75.9 µM
not listed: [7] | [20]
inactive: all other assays above

FC(F)C(F)(F)OCC(Cn1cncn1)c1ccc(Cl)cc1Cl (stereo not given)
active: [6] 75.4 µM | [8] 69.3 µM | [11] 6.25 µM | [18] 44.5 µM | [12] 50 µM | [14] 13.2 µM
not listed: [7] | [9] | [10] | [19] | [20]
inactive: all other assays above

CC1(C(=O)Nc2ccc(O)c(Cl)c2Cl)CCCCC1
active: [8] 50 µM | [9] 5.86 µM | [11] 2.91 µM | [18] 36.3 µM | [12] 50 µM | [14] 23.1 µM
not listed: [2] | [10] | [19]
inactive: all other assays above

CNc1cnn(-c2cccc(C(F)(F)F)c2)c(=O)c1Cl
active: [20] 10.4 µM | [11] 20.1 µM | [12] 27.6 µM
not listed: [7]
inactive: all other assays above

C[Si](Cn1cncn1)(c1ccc(F)cc1)c1ccc(F)cc1
active: [1] 69 µM | [4] 35.4 µM | [6] 50 µM | [8] 63.2 µM | [11] 3.52 µM | [18] 43.1 µM | [12] 18.7 µM | [14] 13.9 µM | [16] 50 µM
inactive: [3] | [5] | [13] | [15] | [17]

CCOC(=O)CC(SP(=O)(OC)OC)C(=O)OCC (stereo not given)
active: [11] 34.8 µM | [18] 39.7 µM
not listed: [7] | [10]
inactive: all other assays above

CCc1cccc(CC)c1N(COC)C(=O)CCl
active: [11] 1.15 µM | [19] 7.75 µM
not listed: [20]
inactive: all other assays above

CN(C)[C@@H]1C(=O)C(C(N)=O)=C(O)[C@@]2(O)C(=O)C3=C(O)c4c(O)cccc4[C@@](C)(O)[C@H]3[C@H](O)[C@@H]12
active: [11] 65 µM and 26.5 µM and 34.9 µM
not listed: [1] | [2] | [6] | [9] | [12] | [18] | [19]
inactive: all other assays above

CCOP(=S)(OCC)Oc1ccc2c(C)c(Cl)c(=O)oc2c1
active: [11] 1.46 µM | [18] 15 µM
not listed: [1] | [7] | [19]
inactive: all other assays above

CNC(=O)ON=C(SC)C(=O)N(C)C
active: [11] 29.3 µM | [14] 50 µM
not listed: [1] | [2] | [20]
inactive: all other assays above

CSc1nc(NC(C)C)nc(NC(C)C)n1
active: [11] 4.94 µM
not listed: [1] | [2] | [10] | [18] | [20]
inactive: all other assays above

O=C(O)c1cc(Oc2ccc(C(F)(F)F)cc2Cl)ccc1[N+](=O)[O-]
active: [11] 60 µM
not listed: [1] | [7] | [9] | [10] | [18] | [19] | [20]
inactive: all other assays above

CCCCOC(=O)[C@@H](C)Oc1ccc(Oc2ccc(C#N)cc2F)cc1
active: [11] 64.7 µM
not listed: [1] | [7]
inactive: all other assays above

CC(C)=CC1C(C(=O)OCN2C(=O)C3=C(CCCC3)C2=O)C1(C)C (stereo not given)
active: [6] 50 µM | [20] 93.9 µM | [8] 64.6 µM | [11] 13.5 µM | [12] 50 µM | [14] 65.2 µM
not listed: [1] | [7] | [9] | [10] | [18]
inactive: all other assays above
